The record followed here is PubChem BioAssay (NCATS).

Each structure is given as a SMILES string. Results filed as inconclusive are left out. The source made the active and inactive calls. Unless noted, calls follow the shape of the dose curve; as a rule, active = well fitted inhibition curve with a large enough effect; inconclusive = small, poorly fitted or top-dose-only effect; inactive = no such curve, though single readings can be large or run the other way.

Assay [1] can be described thus: qHTS profiling of the MIPE4 collection as inhibitors of Plasmodium falciparum (DD2) proliferation (AID 743345; call rule not given here). As to conditions: P. falciparum Dd2 in erythrocytes, SYBR Green DNA, 72 h; at 28.5 µM (top of the series) unless noted. The essentials:
(§1)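 Parasite DNA was quantified by SYBR Green I fluorescence (ex 485, em 535 nm) after overnight lysis in saponin/Triton buffer at room temperature. Cultures at 0.3% parasitemia and 2.5% hematocrit were first exposed to compound for 72 h at 37 C; signals were normalised to artemisinin (0.29 uM) and vehicle wells.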

Assay [2] can be described thus: qHTS profiling of the MIPE4 collection as inhibitors of Plasmodium falciparum (DD2) proliferation (Rep 2) (AID 743346; call rule not given here). As to conditions: P. falciparum Dd2 in erythrocytes, SYBR Green DNA, 72 h; at 28.5 µM (top of the series) unless noted. The method in brief: as §1
(In general: qHTS replaces the single test concentration by a dilution series.)

Assay [3] in a line: qHTS profiling of the MIPE4 collection as inhibitors of Plasmodium falciparum (HB3) proliferation (AID 743347; call rule not given here;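 also: plate controls were DMSO vehicle wells for no effect and artemisinin wells for full effect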). As to conditions: P. falciparum HB3 in erythrocytes, SYBR Green DNA, 72 h; at 28.5 µM (top of the series) unless noted. The method in brief:
as §1

The nature of assay [4]: High-throughput drug toxicity screening in the BPDCN cell line Gen2.2 (AID 1224824; call rule not given here;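 also: cells exposed to compounds for 48 h before reading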). As to conditions: Gen2.2 BPDCN cells; at 45.8 µM (top of the series) unless noted. The essentials: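 CellTiter-Glo luminescence after 48 h compound exposure of Gen2.2 cells; percent activity set with DMSO as 100% and bortezomib (9.2 uM final) as 0%. Cells seeded at 500 per well, RPMI + 10% FBS, 37 °C.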

The nature of assay [5]: High-throughput drug toxicity screening in the BPDCN cell line Cal-1 (AID 1224825; call rule not given here). To be noted: Cal-1 BPDCN cell viability, qHTS; at 45.8 µM (top of the series) unless noted. The method in brief: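 Viability of the BPDCN line Cal-1 is measured as ATP-based luminescence (CellTiter-Glo) following 48 h incubation with compounds. Percent activity uses DMSO-treated wells as 100% and 9.2 uM bortezomib as 0%.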

The nature of assay [6]: qHTS assay for measurement of the activity of small molecule inhibitors on Zika virus induced Caspase-3 activity in human iPSC derived neural progenitor cells (hNPCs) (AID 1224857). Also: % of control where 0% means no effect; nearly all actives have a fitted effect of over 65% in size. The essentials: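 Caspase-3/7 induction by a 6-hour ZIKV infection was quantified with a luminescent Caspase-Glo 3/7 reagent incubated 30 minutes at room temperature. Compounds were preincubated with hNPCs for 1 hour; inhibition was calculated against uninfected and infected control wells.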

Assay [7] is described as follows: qHTS assay for measurement of the activity of small molecule inhibitors on Zika virus induced Caspase-3 activity in human astrocytoma cells (AID 1224859).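 Also: plate controls were ZIKV-infected untreated cells for no effect and uninfected cells for full effect.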 The method in brief:
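In SNB-19 cells plated at 250 cells/well and grown 16-20 h, compounds were applied 1 h before ZIKV (2 FFU/cell). Six hours later caspase-3/7 luminescence was recorded.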

Assay [8] is described as follows: qHTS Screen of the MIPE 4.0 Collection Against Ewings Sarcoma (RDES) (AID 1259252). Also: nearly all actives have a fitted effect of over 35% in size. Also: potency is read from the fitted curve at half-maximal effect. The essentials: (§2)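 Compound titrations go onto adherent log-phase cells 4 h after seeding, incubate 48 h at 37C, then CellTiter-Glo luminescence reports viability relative to DMSO and cell-free controls.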
Assay [9] in a line: qHTS Screen of the MIPE 4.0 Collection Against Ewings Sarcoma (TC71) (AID 1259253). Also: nearly all actives have a fitted effect of over 40% in size. Also: potency is read from the fitted curve at half-maximal effect. The method in brief:
as §2

The nature of assay [10]: qHTS Screen of the MIPE 4.0 Collection Against Ewings Sarcoma (EW8) (AID 1259255). Also: nearly all actives have a fitted effect of over 35% in size. Also: potency is read from the fitted curve at half-maximal effect.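 As to viability: 100% = DMSO-treated cells and 0% = medium-only wells without cells.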 The method in brief: as §2

Consider `CCCCCCCCCCCC(CC1OC(=O)C1CCCCCC)OC(=O)C(CC(C)C)NC=O` (stereo not given), for which the parasite growth remaining, % of DMSO control (lower = more inhibition) in assay [1] came to 13.8%. The parasite growth, % of control (lower = inhibition) in assay [2] is 17%. The same compound registered a growth, % of control in assay [3] of 3.37%. The cell viability, % of control (lower = more cytotoxic) in [4] is 82.8%. Further, in assay [5], the viability (% of control) came to 89.4%. In addition, the Potency result in [6], in assay [7], in assay [8], in assay [9] and in [10] was “inactive” each time.

For `CON=C(C(=O)N[C@@H]1C(=O)N2C(C(=O)O)=C(CSC(=O)c3ccco3)CS[C@H]12)c1csc(N)n1`, the parasite growth remaining, % of DMSO control (lower = more inhibition) in assay [1] came out at 101%. In addition, in assay [2], the parasite growth, % of control (lower = inhibition) turned out to be 71%. Besides, the growth, % of control in assay [3] is 53.4%. The cell viability, % of control (lower = more cytotoxic) in [4] is 7.56%. The viability (% of control) in [5] was 8.07%. In addition, the Potency result in [6], in assay [7], in assay [8], in [9] and in assay [10] was “inactive” each time.

Turning to `CO[C@@H]1[C@@H](O)[C@H](O)[C@@H](n2c3c(Cl)cccc3c3c4c(c5c6cccc(Cl)c6[nH]c5c32)C(=O)NC4=O)O[C@@H]1CO`, the parasite growth remaining, % of DMSO control (lower = more inhibition) in [1] is 7.89%. Further, in [2], the parasite growth, % of control (lower = inhibition) was found to be 8.26%. In assay [3], the growth, % of control stood at 8.64%. Moreover, the cell viability, % of control (lower = more cytotoxic) in [4] came out at 12.9%. Also, in [5], the viability (% of control) was determined as 5.01%. The Potency result in [6] and in [7] was “inactive” in each case. For the same compound, the Potency in assay [8] is 105 nM (active); in assay [9], 93.5 nM (active); in assay [10] it was 105 nM (active).

For the compound `Cc1coc2c1C(=O)C(=O)c1c-2ccc2c(C)cccc12`, the parasite growth remaining, % of DMSO control (lower = more inhibition) in assay [1] stood at 19.5%. The parasite growth, % of control (lower = inhibition) in [2] turned out to be 15.4%. In [3], this compound gave a growth, % of control of 3.19%. Further, the cell viability, % of control (lower = more cytotoxic) in [4] was 45.1%. The viability (% of control) in assay [5] was 93.8%. The Potency entry in [6], in [7], in assay [8] and in assay [10] was “inactive” in each case. Besides, the Potency in assay [9] is 11800 nM (active).

On to `CC(=O)[C@]1(O)Cc2c(O)c3c(c(O)c2[C@@H](O[C@H]2C[C@H](N)[C@@H](O)[C@H](C)O2)C1)C(=O)c1ccccc1C3=O`, for which the parasite growth remaining, % of DMSO control (lower = more inhibition) in [1] is 46.3%. The parasite growth, % of control (lower = inhibition) in assay [2] was determined as 49%. The growth, % of control in assay [3] came out at 11.5%. In addition, in assay [4], the cell viability, % of control (lower = more cytotoxic) is 6.08%. Moreover, the viability (% of control) in [5] was 4.63%. For the same compound, the Potency result in assay [6] and in assay [7] was “inactive” throughout. For the same compound, the Potency was 59 nM (active) in assay [8], 37.2 nM (active) in [9] and 18.7 nM (active) in [10].

Consider `Cc1noc(-c2ccc(CSCCC(=O)O)cc2)c1NC(=O)OC(C)c1ccccc1Cl` (stereo not given), for which, in assay [1], the parasite growth remaining, % of DMSO control (lower = more inhibition) is 96%. Also, the parasite growth, % of control (lower = inhibition) in [2] was found to be 49.9%. The compound also showed a growth, % of control in assay [3] of 61.1%. In addition, the cell viability, % of control (lower = more cytotoxic) in assay [4] was determined as 157%. The viability (% of control) in assay [5] was determined as 103%. In addition, the Potency entry in [6], in assay [7], in [8], in assay [9] and in [10] was “inactive” in each case.

`COc1cc(C[C@@H](CO)[C@H](CO)Cc2ccc(O)c(OC)c2)ccc1O`: the parasite growth remaining, % of DMSO control (lower = more inhibition) in [1] was determined as 100%. In assay [2], the parasite growth, % of control (lower = inhibition) stood at 80.4%. Further, the growth, % of control in assay [3] turned out to be 96.5%. Further, the cell viability, % of control (lower = more cytotoxic) in [4] was 55.1%. Further, the viability (% of control) in assay [5] was found to be 23.4%. For the same compound, the Potency entry in assay [6] and in assay [7] was “inactive” throughout. Also, the Potency in assay [8] is 209 nM (active); in assay [9], 372 nM (active); in [10], 743 nM (active).

`C=CCNc1c(O)cc2c(O)c1C[C@@H](C)C[C@H](OC)[C@@H](O)[C@@H](C)C=C(C)[C@H](OC(N)=O)[C@@H](OC)C=CC=C(C)C(=O)N2`: in [1], the parasite growth remaining, % of DMSO control (lower = more inhibition) was 6.14%. Moreover, the parasite growth, % of control (lower = inhibition) in assay [2] worked out at 11.1%. In assay [3], this compound displayed a growth, % of control of 8.78%. Besides, the cell viability, % of control (lower = more cytotoxic) in assay [4] was determined as 5.31%. In addition, the viability (% of control) in assay [5] came out at 6.05%. Besides, the Potency result in assay [6] and in [7] was “inactive” in each case. For the same compound, the Potency was 2640 nM (active) in [8], 2350 nM (active) in assay [9] and 5900 nM (active) in assay [10].
